The record followed here is the supplement of paper PMC10849652.

The full data set covers some 7,900 targets. This sample favours those with a hit. About 0.6% of all pairs of compound and target were hits. Values without a mark were called inactive.

Common to all, as to experiment: log2 fold change, soluble protein after heating vs DMSO (PISA); higher = thermal stabilisation; K562 cells, 10 uM, 30 min; active = over 0.2 and 3.5 SD of the protein, either way, in both replicates (recomputed)
Compound in experiment [1]: COC1=CC=C(C=C1)CN2C=CC3=C2C=C(C=C3)C(=O)NO
The essentials: (§1)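 K562 cells at 2×10^6 cells/mL were exposed to 10 μM compound for 30 min, then aliquots were heated for 3 min across 48°C-58°C, pooled, and extracted in PBS containing 0.5% NP-40 at 4°C. The supernatant after 21,000xg for 90 min was taken as soluble protein and measured by TMTpro 16plex LC-MS/MS with channel sums equalised. Thermal stability is reported relative to control samples, with values from duplicates. Fold changes are given on a log2 scale.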

Compound in a further experiment: CON(C)C(=O)N1N=C(c2cc(F)ccc2F)S[C@@]1(CCCN)c1ccccc1 [filanesib]
In a few lines:
as §1

Compound in another experiment: CO[C@H]1C[C@@H]2CC[C@@H](C)[C@@](O)(O2)C(=O)C(=O)N2CCCC[C@H]2C(=O)O[C@H]([C@H](C)C[C@@H]2CC[C@H](n3cnnn3)[C@H](OC)C2)CC(=O)[C@H](C)/C=C(\C)[C@@H](O)[C@@H](OC)C(=O)[C@H](C)C[C@H](C)/C=C/C=C/C=C/1C [zotarolimus]
The essentials: as §1

Compound in the next experiment: COc1cc(C(=O)O)ccc1NC(=O)[C@@H]1N[C@@H](CC(C)(C)C)[C@](C#N)(c2ccc(Cl)cc2F)[C@H]1c1cccc(Cl)c1F [idasanutlin]
The essentials: as §1

Compound in the next experiment: COc1cc(Nc2ncc3c(n2)-c2ccc(Cl)cc2C(c2c(F)cccc2OC)=NC3)ccc1C(=O)O [alisertib]
The essentials:
as §1

Compound in experiment [2]: COc1cc2nc(-c3cc(F)ccc3O)nc(N[C@@H]3CNC[C@H]3C(C)(C)O)c2cc1OC
In a few lines: as §1

Compound in a further experiment: COc1cc2ncnc(Nc3ccc(F)c(Cl)c3)c2cc1OCCCN1CCOCC1 [gefitinib]
In a few lines: as §1

Compound in experiment [3]: COc1cccc2cc(-c3nc([C@H]4CC[C@H](C(=O)O)CC4)n4ncnc(N)c34)[nH]c12
In a few lines: as §1

Compound in a further experiment: CS(=O)(=O)CCNCc1ccc(-c2ccc3ncnc(Nc4ccc(OCc5cccc(F)c5)c(Cl)c4)c3c2)o1 [lapatinib]
In a few lines: as §1

Compound in the next experiment: CS(=O)(=O)N1CCN(Cc2cc3nc(-c4cccc5[nH]ncc45)nc(N4CCOCC4)c3s2)CC1 [pictilisib]
The essentials: as §1

Sequence of UniProt P09211 (P09211 whole entry, looked up): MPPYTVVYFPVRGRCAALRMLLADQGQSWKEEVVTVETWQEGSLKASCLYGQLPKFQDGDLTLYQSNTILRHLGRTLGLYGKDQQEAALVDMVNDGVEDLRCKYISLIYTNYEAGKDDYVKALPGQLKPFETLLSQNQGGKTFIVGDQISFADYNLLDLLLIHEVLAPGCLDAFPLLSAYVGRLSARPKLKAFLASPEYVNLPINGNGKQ
Sequence of UniProt P50213 (P50213 whole entry, looked up): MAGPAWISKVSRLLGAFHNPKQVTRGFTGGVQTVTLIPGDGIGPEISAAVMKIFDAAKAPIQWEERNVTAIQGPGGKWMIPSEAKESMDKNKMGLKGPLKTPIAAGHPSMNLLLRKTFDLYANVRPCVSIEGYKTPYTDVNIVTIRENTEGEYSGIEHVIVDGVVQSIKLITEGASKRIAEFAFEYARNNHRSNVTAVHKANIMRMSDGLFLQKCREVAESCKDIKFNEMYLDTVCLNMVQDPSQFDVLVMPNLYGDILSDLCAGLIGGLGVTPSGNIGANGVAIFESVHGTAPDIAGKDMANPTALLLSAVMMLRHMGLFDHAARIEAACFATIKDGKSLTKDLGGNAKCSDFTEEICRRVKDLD
Sequence of UniProt Q9HCG7 (Q9HCG7 whole entry, looked up): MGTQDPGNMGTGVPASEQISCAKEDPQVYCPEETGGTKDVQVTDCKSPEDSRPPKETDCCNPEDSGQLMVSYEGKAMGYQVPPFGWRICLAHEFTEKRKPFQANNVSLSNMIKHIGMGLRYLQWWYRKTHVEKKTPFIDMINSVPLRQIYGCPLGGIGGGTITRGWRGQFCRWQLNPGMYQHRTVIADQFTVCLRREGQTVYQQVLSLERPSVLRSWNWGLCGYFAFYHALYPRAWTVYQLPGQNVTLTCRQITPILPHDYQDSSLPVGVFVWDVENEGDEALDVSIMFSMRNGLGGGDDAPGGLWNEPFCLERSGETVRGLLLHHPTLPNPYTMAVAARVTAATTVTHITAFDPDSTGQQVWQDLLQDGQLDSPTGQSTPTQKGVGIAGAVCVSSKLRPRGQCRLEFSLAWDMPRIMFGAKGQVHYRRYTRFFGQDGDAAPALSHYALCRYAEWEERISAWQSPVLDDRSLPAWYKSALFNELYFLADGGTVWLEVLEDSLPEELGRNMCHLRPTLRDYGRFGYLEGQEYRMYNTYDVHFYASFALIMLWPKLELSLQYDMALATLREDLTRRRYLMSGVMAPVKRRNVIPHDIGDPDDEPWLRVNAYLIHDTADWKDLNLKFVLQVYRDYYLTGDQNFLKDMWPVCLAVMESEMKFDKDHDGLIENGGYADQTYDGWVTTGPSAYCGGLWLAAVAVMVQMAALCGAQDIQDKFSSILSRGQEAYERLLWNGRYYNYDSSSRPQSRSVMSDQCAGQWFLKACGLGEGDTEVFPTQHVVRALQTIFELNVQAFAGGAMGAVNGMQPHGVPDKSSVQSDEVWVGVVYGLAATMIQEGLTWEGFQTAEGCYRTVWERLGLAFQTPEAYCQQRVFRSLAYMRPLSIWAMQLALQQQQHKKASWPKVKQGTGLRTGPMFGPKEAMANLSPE
Sequence of UniProt Q9BUP3 (Q9BUP3 whole entry, looked up): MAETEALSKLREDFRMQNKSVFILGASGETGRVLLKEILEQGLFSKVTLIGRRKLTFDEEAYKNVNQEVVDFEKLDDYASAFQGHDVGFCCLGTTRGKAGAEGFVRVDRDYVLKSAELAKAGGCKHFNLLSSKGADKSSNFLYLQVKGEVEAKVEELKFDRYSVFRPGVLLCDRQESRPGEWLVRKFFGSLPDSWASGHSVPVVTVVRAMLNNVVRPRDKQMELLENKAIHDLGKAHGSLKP
Sequence of UniProt P04035 (P04035 whole entry, looked up): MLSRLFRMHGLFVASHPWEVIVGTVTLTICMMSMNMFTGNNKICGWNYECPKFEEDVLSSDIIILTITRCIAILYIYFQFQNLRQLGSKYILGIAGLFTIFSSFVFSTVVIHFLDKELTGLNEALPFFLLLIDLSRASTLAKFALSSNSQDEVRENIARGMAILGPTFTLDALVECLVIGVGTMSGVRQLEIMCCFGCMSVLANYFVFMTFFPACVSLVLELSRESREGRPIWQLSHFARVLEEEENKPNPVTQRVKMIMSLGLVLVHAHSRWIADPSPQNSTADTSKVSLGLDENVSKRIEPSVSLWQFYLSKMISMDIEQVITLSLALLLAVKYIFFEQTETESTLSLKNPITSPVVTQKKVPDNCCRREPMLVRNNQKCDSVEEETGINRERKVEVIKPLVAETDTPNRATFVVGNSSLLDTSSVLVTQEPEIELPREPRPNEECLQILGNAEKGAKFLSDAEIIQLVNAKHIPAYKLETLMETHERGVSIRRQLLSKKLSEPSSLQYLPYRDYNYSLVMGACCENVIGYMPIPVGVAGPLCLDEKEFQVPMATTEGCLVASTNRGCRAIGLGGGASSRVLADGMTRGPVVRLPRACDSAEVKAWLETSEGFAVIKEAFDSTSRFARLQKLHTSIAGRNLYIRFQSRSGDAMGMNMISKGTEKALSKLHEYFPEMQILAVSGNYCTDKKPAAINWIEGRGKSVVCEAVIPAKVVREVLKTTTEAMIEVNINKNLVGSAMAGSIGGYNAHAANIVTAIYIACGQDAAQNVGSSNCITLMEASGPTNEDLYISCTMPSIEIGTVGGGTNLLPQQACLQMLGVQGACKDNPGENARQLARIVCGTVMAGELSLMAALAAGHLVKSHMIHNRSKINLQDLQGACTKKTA
Sequence of UniProt Q9H0R8 (Q9H0R8 whole entry, looked up): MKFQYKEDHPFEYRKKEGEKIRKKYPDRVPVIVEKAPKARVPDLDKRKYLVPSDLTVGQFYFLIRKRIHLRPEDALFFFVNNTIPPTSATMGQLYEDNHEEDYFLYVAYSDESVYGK
Sequence of UniProt P48507 (P48507 whole entry, looked up): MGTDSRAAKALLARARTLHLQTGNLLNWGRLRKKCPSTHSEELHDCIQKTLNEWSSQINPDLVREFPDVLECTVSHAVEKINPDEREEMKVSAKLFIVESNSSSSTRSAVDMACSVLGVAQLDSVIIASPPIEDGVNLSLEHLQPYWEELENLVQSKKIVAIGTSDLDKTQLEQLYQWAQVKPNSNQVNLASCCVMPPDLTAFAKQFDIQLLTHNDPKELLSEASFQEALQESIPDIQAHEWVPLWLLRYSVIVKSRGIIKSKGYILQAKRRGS
Sequence of UniProt Q8N9F7 (Q8N9F7 whole entry, looked up): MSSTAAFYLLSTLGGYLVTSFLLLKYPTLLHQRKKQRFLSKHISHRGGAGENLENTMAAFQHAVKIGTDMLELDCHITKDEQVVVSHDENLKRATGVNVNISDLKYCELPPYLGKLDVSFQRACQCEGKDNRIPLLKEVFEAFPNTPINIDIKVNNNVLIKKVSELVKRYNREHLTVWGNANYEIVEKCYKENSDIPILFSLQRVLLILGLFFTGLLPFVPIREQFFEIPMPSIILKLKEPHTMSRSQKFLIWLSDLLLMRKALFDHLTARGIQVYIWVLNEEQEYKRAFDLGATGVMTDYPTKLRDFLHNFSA
Sequence of UniProt Q16774 (Q16774 whole entry, looked up): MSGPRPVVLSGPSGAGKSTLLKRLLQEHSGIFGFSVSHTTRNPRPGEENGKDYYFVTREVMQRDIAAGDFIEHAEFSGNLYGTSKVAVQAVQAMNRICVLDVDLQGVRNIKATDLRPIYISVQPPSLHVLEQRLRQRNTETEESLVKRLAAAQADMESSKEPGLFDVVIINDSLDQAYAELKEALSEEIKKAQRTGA
Sequence of UniProt Q01628 (Q01628 whole entry, looked up): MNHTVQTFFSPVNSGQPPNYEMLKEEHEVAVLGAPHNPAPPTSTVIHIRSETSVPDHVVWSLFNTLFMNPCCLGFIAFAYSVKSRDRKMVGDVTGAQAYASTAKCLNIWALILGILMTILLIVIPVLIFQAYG
Sequence of UniProt P49356 (P49356 whole entry, looked up): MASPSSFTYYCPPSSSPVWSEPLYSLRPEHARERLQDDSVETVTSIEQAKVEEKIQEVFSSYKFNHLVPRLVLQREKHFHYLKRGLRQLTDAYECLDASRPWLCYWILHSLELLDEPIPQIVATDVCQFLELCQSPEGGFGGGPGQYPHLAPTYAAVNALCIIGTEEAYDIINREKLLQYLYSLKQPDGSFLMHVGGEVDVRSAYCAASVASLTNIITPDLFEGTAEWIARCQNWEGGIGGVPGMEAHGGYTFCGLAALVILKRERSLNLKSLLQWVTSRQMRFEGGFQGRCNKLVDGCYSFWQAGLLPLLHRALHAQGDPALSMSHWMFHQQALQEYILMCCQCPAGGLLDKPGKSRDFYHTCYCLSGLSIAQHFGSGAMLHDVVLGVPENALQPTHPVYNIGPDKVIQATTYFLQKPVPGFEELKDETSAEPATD

For GBA2 (UniProt Q9HCG7), the log2 fold change in [1] was -0.064; with filanesib, 0.117; with zotarolimus, 0.087; with idasanutlin, -0.042; with alisertib it was 0.067; in [2], 0.049. For the same target, the log2 fold change in the experiment with gefitinib is 0.084; in experiment [3], -0.062; with lapatinib, 0.011.

Turning to GDPD1 (UniProt Q8N9F7), the log2 fold change in experiment [1] was 0.353 (active); with filanesib, 0.056; with zotarolimus it was 0.13; in the experiment with idasanutlin, 0.156; with alisertib, -0.068; in experiment [2] it was 0.208. Moreover, the log2 fold change in the experiment with gefitinib was 0.067; in experiment [3] it was 0.021; with lapatinib, 0.04; with pictilisib, 0.085.

Take FNTB (UniProt P49356): the log2 fold change in experiment [1] is 0.088; with filanesib, 0.26; in the experiment with zotarolimus, 0.159; with idasanutlin, -0.024; in the experiment with alisertib, -0.074; in experiment [2] it was -0.057. Also, the log2 fold change with gefitinib is 0.02; in [3] it was 0.024; in the experiment with lapatinib it was 0.18; in the experiment with pictilisib, -0.165.

HTATIP2 isoform 3 (UniProt Q9BUP3): the log2 fold change is -0.003 in [1]; -0.091 with filanesib; 0.364 (active) in the experiment with zotarolimus; -0.031 with idasanutlin; -0.029 with alisertib; -0.131 in [2]. In addition, the log2 fold change is 0.066 with gefitinib, 0.054 in experiment [3], -0.015 with lapatinib and 0.137 with pictilisib.

Regarding GSTP1 (UniProt P09211), the log2 fold change in experiment [1] is -0.033; in the experiment with filanesib, -0.038; with zotarolimus, 0.004; with idasanutlin, -0.033; in the experiment with alisertib it was -0.003; in experiment [2] it was -0.003. The log2 fold change with gefitinib is 0.021; in experiment [3] it was 0.069; in the experiment with lapatinib, -0.032; with pictilisib it was 0.035.

Regarding GOPC (UniProt Q9HD26), the log2 fold change in experiment [1] was -0.059; with filanesib, 0.259; with zotarolimus it was 0.329; with idasanutlin, 0.007; with alisertib, -0.026; in experiment [2], 0.668 (active). For the same target, the log2 fold change with gefitinib was 0.137; in [3], -0.146; with lapatinib, 0.15; with pictilisib it was 0.08.

For GCLM (UniProt P48507), the log2 fold change was 0.066 in [1]; -0.004 in the experiment with filanesib; 0.071 with zotarolimus; -0.124 in the experiment with idasanutlin; -0.003 with alisertib; 0.026 in experiment [2]. The log2 fold change in the experiment with gefitinib was 0.06; in experiment [3], -0.057; in the experiment with lapatinib it was 0.011; with pictilisib, 0.046.

Take FHOD1 (UniProt Q9Y613): the log2 fold change in experiment [1] is -0.044; with filanesib it was 0.084; with zotarolimus it was 0.095; with idasanutlin, 0.127; in the experiment with alisertib it was -0.161; in [2], 0.186. Also, the log2 fold change with gefitinib is -0.005; in experiment [3] it was -0.253; in the experiment with lapatinib, 0.014; with pictilisib, 0.01.

Turning to IFITM3 (UniProt Q01628), the log2 fold change is 0.055 in experiment [1]; 0.008 with filanesib; 0.007 with zotarolimus; 0.07 in the experiment with idasanutlin; -0.121 in the experiment with alisertib; -0.017 in [2]. The log2 fold change with gefitinib is 0.09; in experiment [3] it was 0.089; with lapatinib, 0.004.

For the target HMGCR isoform 3 (UniProt P04035), the log2 fold change in experiment [1] is -0.097; in the experiment with filanesib, -0.027; with zotarolimus, 0; in the experiment with idasanutlin, 0.188; with alisertib, -0.146; in experiment [2], 0.166. The log2 fold change in the experiment with gefitinib was 0.01; in experiment [3], -0.045; in the experiment with lapatinib, -0.066; in the experiment with pictilisib, -0.13.

With GOLGB1 isoform 2 (UniProt Q14789), the log2 fold change in experiment [1] was -0.16; with filanesib it was 0.337 (active); in the experiment with zotarolimus, -0.04; in the experiment with idasanutlin it was 0.066; with alisertib it was -0.069; in [2], 0.072. The log2 fold change in the experiment with gefitinib was -0.02; in [3] it was -0.051; with lapatinib, 0.046; in the experiment with pictilisib it was 0.066.

In the case of GUK1 isoform 2 (UniProt Q16774), the log2 fold change in [1] was 0.215; with filanesib, -0.005; with zotarolimus, 0.022; in the experiment with idasanutlin it was -0.04; with alisertib it was -0.048; in experiment [2], 0.155. The log2 fold change with gefitinib is -0.05; in [3], -0.019; in the experiment with lapatinib it was -0.001; with pictilisib it was 0.017.

As for IDH3A (UniProt P50213), the log2 fold change in [1] was 0; with filanesib it was -0.067; in the experiment with zotarolimus, 0.007; with idasanutlin, -0.074; in the experiment with alisertib, -0.063; in experiment [2], -0.009. The log2 fold change with gefitinib was 0.039; in [3], 0.022; in the experiment with lapatinib, 0.017; with pictilisib, -0.021.

Regarding GABARAPL1 isoform 2 (UniProt Q9H0R8), the log2 fold change is 0.053 in experiment [1]; -0.054 with filanesib; 0.024 in the experiment with zotarolimus; -0.112 with idasanutlin; 0.024 with alisertib; 0.007 in experiment [2]. In addition, the log2 fold change with gefitinib is 0.021; in [3], -0.01; with lapatinib, -0.026; in the experiment with pictilisib, 0.115.
